PubChem BioAssay (NCI)
This is part of a sample that, as a whole, favours compounds with a hit. Of some 83,000 tested, about 20% had one in any assay.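 In brief: 96-well plates, 48 h treatment, single concentration, percent growth endpoint.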 Values without a mark were called inactive. Active and inactive are the calls of the source. The calls were made as follows: active = growth percent below 10; inactive = the rest.

Test system: HL-60(TB) leukemia
Assay: NCI-60 one-dose screen, 48 h (100 = growth as untreated, 0 = no growth, -100 = all killed)
Conditions: 10 µM unless noted

| Compound | growth |
| --- | --- |
| COC(=O)C(N)CC(C)C (stereo not given) | 94.6% |
| O=c1[nH]ccc2nc(N3CCC(O)CC3)nc(Nc3cccc(C(F)(F)F)c3)c12 | 29.6% |
| O=c1ccccc(-c2ccc(-c3ccco3)cc2)c1O | -30.3% (active) |
| CCCCCCCCCCCCCCCCOc1ccc(S(=O)(=O)N(C)C)cc1[N+](=O)[O-] | 110% |
| O=C1NC(=C(Cl)Cl)/C(=N/S(=O)(=O)NCCc2c[nH]c3ccccc23)N1 | 50.2% |
| CCCCS(=O)(=O)Oc1ccc(-c2nc(C)c(C(=O)OCC)s2)cc1C=O | 37.7% |
| CSc1nc(NCc2ccccc2)c(C#N)c(-c2cccc([N+](=O)[O-])c2)n1 | 107% |
| COc1ccc(/C(=N\N)C(=O)c2ccccc2)cc1 (tested in a mixture with another compound) | 77.8% |
| CS(=O)(=O)c1cccnn1 | 108% |
| CN1[C@@H]2CC[C@H]1/C(=C\c1ccccc1)C1=C2[C@@H](c2ccccc2)C(C#N)=C(N)O1 | 60.4% |
| Fc1ccc2[nH]c3c(NCCCN4CCOCC4)ncnc3c2c1 | 109% |
| CC1(C)CC[C@]2(CO)CC[C@]3(C)[C@H](CC[C@@H]4[C@@]5(C)CCCNC(C)(C)[C@@H]5CC[C@]43C)[C@H]2[C@H]1O | 57.8% |
| CCN1C(=O)N(CC)C2C1NN=c1s/c(=C\c3ccco3)c(=O)n12 (stereo not given) | -20.3% (active) |
| CCOc1c(C#N)nnc2c(C#N)c(NC(=O)c3ccccc3)nn12 | 104% |
| N#Cc1nn(-c2ccccn2)c(N)c1C#N | 96.1% |
| Cc1cc(C2=NNC(=O)Cc3cc4c(cc32)OCCO4)cc(C)c1N | 21.6% |
| c1ccc(CCn2cccc2)nc1 | 1.63% (active) |
| CC1(C)N=C(N)N=C(N)N1c1ccc(CCc2ccccc2)c(Cl)c1 | 2.09% (active) |
| Brc1cccc(-c2cc(-c3ccc4c(c3)OCCO4)[nH]n2)c1 | 12.3% [25 µM] |
| CN(C)C(=O)c1cc2cnc(Nc3ccc(-c4csc5c(=O)cc(N6CCOCC6)oc45)cc3)nc2n1C1CCCC1 | -46.7% (active) |

| Compound | growth |
| --- | --- |
| O=C(COc1ccc(Cl)cc1)N1CCN(Cc2ccc3c(c2)OCO3)CC1 | 109% |
| O=C1OCC2=C1C(c1cccc(C(F)(F)F)c1)c1cc3c(cc1N2CCO)CCC3 (stereo not given) | -25.2% (active) |
| O=C(O)c1ccccc1C(F)(F)F | 100% |
| OB(O)c1ccsc1-c1nc2ccc3[nH]ncc3c2c2c1CCCC2 | 52.2% |
| O=C(O)CCCCSCCCCC(=O)O | 97.8% |
| CC(=O)c1ccc(Br)c([N+](=O)[O-])c1 | 122% |
| Cc1cc(Oc2ccccc2)ccc1Nc1ncnc2ccc(-c3cnc(Cl)c(NS(C)(=O)=O)c3)cc12 | 30.3% |
| O=S(=O)(NCCCNc1nccc(-c2c(-c3ccccc3)nc3sccn23)n1)c1ccc(F)cc1 | 22.5% |
| O=C1CCC/C=C\C[C@H]2C=C(Cl)C(=O)/C2=C/C[C@H](CCCCC(F)(F)F)OC(=O)CCC/C=C\C[C@H]2C=C(Cl)C(=O)/C2=C/C[C@H](CCCCC(F)(F)F)O1 | -16.5% [7.5 µM] (active) |
| Nc1ncnc(Nc2ccccc2)n1 | 107% |
| N#CC1=C(/N=C/c2ccccc2)Oc2c(ccc3ccccc23)C1c1ccc([N+](=O)[O-])cc1 (stereo not given) | 99.1% |
| O=C(/C=C/C=C/c1c(C2CC2)nc2ccccc2c1-c1ccc(F)cc1)c1cccs1 | -17.5% (active) |
| Fc1ccc2[nH]cc(SSc3c[nH]c4ccc(F)cc34)c2c1 | -32.3% (active) |
| COC1(OC)C2(Cl)C(Cl)=C(Cl)C1(Cl)C1COCC12 (stereo not given) | 82.9% |
| CC(=O)OCCC/C(=C\c1ccc2ccccc2c1)[N+](=O)[O-] | -61% (active) |
| N=C(N)c1ccc(-c2ccc(-c3cccs3)s2)cc1F | -47.8% (active) |
| O=C(OCC1OC(n2cc(C(F)(F)F)c(=O)[nH]c2=O)CC1OC(=O)c1ccc([N+](=O)[O-])cc1)c1ccc([N+](=O)[O-])cc1 (stereo not given) | 62.7% |
| CC(=O)O[C@@H]1C[C@]2(C)[C@H]3[C@H](O)C[C@@H]4C5=CC(C)(C)CC[C@]5(C)CC[C@@]4(C)[C@]3(C)CC[C@H]2C(C)(C)[C@H]1O | 120% |
| COc1ccc(/C=C2\COc3ccc(-c4ccccc4)cc3C2=O)cc1O | -34% (active) |
| NC(=O)c1ccccc1OCC(O)CO (stereo not given) | 108% |
